Screening data (PubChem BioAssay)
Jurkat NFkB inh: lowers PMA/ionomycin-induced NF-kB signal in Jurkat cells | inhibition, % at 4 µM | PMA/ionomycin-induced NF-kB luciferase reporter, luminescence | 330,000 compounds, 0.53% hits; in the data active = inhibition above about 50%
TMEM16A inh: blocks the mouse calcium-activated chloride channel TMEM16A. HEK293 TMEM16A/YFP iodide influx fluorescence, ionomycin. Q8BHY3. normalized B-score (activity score, 25-100; higher = stronger inhibition) at 10 µM. 310,000 compounds, 1.2% hits;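 active = ratio plate-corrected score three or more library SD toward inhibition, starting fluorescence score within five deviations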;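 note: score derived from kinetic fluorescence span divided by baseline fluorescence per well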
697 NFkB inh: lowers PMA/ionomycin-induced NF-kB signal in 697 B cells. 697 B-cell NF-kB luciferase reporter, 16 h. inhibition, % at 4 µM. 330,000 compounds, 0.33% hits. AID 435022; in the data active = inhibition above about 35%
aSyn 5UTR inh: MLPCN primary screen, SNCA 5' untranslated region | alpha-synuclein 5'UTR reporter, inhibitor activity | inhibition, % (tested at 7.5 µM) | 300,000 compounds, 0.82% hits; in the data active = inhibition above about 60%;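 note: H4 neuroglioblastoma cells stably carrying SNCA 5'UTR luciferase fusion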
TMEM16A act: activators or potentiators of mouse TMEM16A chloride channel | HEK293 TMEM16A/YFP-H148Q/I152L, iodide quench fluorescence; active compounds read low | 340,000 compounds, 0.3% hits | AID 623877 | B-score at 10 µM | Q8BHY3;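 active = fluorescence-ratio B-score plate-corrected deviation score at least 3 library SD below zero, with starting fluorescence score within 5 deviations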;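 note: channel opened by trigger with iodide after compound preincubation; score built on the fluorescence ratio of max minus min over baseline; more negative score means more quench and so TMEM16A activation or potentiation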
KLF5 inh: inhibitors of KLF5 expression. 290,000 compounds, 0.23% hits. DLD-1 KLF5 promoter-luciferase reporter, luminescence. inhibition, % at 5 µM;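 active = inhibition above a per-plate limit of that plate's mean compound inhibition plus 3 SD, cut at about 60% in these data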;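 note: higher means less KLF5 promoter-driven luciferase light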
TMEM16A reconf: re-confirmation of mouse TMEM16A chloride channel inhibitors. inhibition, % at 10 µM. 2,300 compounds, 39% hits. shares compounds with TMEM16A inh. HEK293 TMEM16A/YFP-H148Q, iodide quench fluorescence; ionomycin added to raise cell calcium;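 active = mean duplicate percent inhibition, scaled so buffer wells are 0 and the reference blocker 100, over three buffer SD above buffer mean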
TMEM16A Ca cntr: alters calcium mobilization in TMEM16A HEK293 cells, counter-screen. calcium response (% of ionomycin), % at 10 µM. TMEM16A/YFP HEK293, Fluo4 calcium mobilization. shares compounds with TMEM16A inh. 2,300 compounds, 2% hits;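 active = duplicate-averaged calcium signal over 20% of the ionomycin maximum, relative to buffer baseline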;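 note: each well's signal is peak minus trough fluorescence divided by its pre-addition baseline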
Parental YFP cnt: acts in parental YFP-HEK293 cells lacking TMEM16A, counter-screen; 2,300 tested, under 10 active; AID 652233; shares compounds with TMEM16A inh; YFP ratio F(max-min)/F0 at 10 µM; iodide YFP quench, ionomycin;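 active = yellow fluorescent protein signal ratio exceeding the buffer control mean by over 5 SD of those controls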;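 note: ratio is mean of duplicate wells from kinetic YFP trace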
ClC-1 rat inh: selectivity of TMEM16A inhibitors: inhibition of rat ClC-1 chloride channel | shares compounds with TMEM16A inh | CHO ClC-1-YFP, iodide influx fluorescence quench; iodide control reads 0, buffer control 100 | ratio percent, % at 10 µM | 2,300 tested, under 10 active | AID 652236;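 active = duplicate-mean ratio percent above the mean of iodide-only control wells, which defines zero, plus 5 of their SD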;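 note: higher percent means stronger block of ClC-1 iodide influx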
Target sequence (P35524 whole entry, looked up): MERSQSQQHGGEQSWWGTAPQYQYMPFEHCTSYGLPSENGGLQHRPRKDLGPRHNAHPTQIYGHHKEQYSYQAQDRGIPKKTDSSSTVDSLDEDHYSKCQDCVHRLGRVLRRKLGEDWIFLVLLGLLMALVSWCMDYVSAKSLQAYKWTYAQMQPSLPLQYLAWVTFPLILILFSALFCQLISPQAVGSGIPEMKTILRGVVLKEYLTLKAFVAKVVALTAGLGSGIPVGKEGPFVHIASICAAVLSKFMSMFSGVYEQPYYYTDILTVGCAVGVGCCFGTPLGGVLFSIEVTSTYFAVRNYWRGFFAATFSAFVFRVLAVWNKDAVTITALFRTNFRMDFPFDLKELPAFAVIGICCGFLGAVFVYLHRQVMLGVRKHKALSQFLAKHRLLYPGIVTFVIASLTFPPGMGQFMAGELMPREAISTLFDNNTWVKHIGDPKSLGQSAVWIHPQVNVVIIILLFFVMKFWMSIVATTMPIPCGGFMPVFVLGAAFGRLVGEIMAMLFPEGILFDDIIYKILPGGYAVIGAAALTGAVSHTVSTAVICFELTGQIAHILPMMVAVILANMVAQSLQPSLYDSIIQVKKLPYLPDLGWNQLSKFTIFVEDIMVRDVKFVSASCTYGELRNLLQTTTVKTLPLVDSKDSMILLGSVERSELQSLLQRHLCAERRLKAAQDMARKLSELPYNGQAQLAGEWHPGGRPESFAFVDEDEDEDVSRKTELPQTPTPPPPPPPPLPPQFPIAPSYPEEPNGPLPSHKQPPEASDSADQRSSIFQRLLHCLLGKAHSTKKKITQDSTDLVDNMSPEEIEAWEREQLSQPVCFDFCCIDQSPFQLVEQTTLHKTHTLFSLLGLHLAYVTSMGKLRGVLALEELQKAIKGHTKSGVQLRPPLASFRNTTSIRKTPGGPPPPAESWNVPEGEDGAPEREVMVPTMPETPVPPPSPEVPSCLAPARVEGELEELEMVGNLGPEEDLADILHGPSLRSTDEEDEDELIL
Large screens that a line does not name were inactive (follow-up assays come after a bar, where shown). Most compounds without a hit are left out; they make up all but 2.5% or so of the library.

COc1ccc(CCC(=O)NCc2cn3ccccc3n2)cc1	none
CCOc1ccc(NS(=O)(=O)c2ccc(NC(=S)NC(=O)CC(C)C)cc2)cc1	TMEM16A inh 100 | TMEM16A reconf 38.0% | TMEM16A Ca cntr inactive | Parental YFP cnt inactive | ClC-1 rat inh inactive
O=C(/C=C/c1cccs1)Nc1ccncc1	none
COc1ccccc1CNS(=O)(=O)c1ccc(N2CCCC2)cc1Br	none (no result: Jurkat NFkB inh, TMEM16A inh, aSyn 5UTR inh, TMEM16A act, KLF5 inh)
CC(C)OC(=O)c1c(NS(=O)(=O)c2ccccc2)sc2c1CCCC2	TMEM16A inh 100 | TMEM16A reconf 72% | TMEM16A Ca cntr inactive | Parental YFP cnt inactive | ClC-1 rat inh inactive
COC(=O)c1ccccc1Oc1cc(C(F)(F)F)nc(-c2ccccn2)n1	none (no result: KLF5 inh)
CC1CCCC(NC(=O)C2CC(=O)N(Cc3ccccc3)C2)C1C (configuration not stated)	none
CC1(C(=O)OCC(=O)Nc2ccc3ccccc3c2)CC1(Cl)Cl (configuration not stated)	TMEM16A inh 25 | TMEM16A reconf inactive | TMEM16A Ca cntr inactive | Parental YFP cnt inactive | ClC-1 rat inh inactive
Cc1cc(C)c(S(=O)(=O)c2ccccc2C)c(SCC(C)C)n1	TMEM16A inh 100 | TMEM16A reconf inactive | TMEM16A Ca cntr inactive | Parental YFP cnt inactive | ClC-1 rat inh inactive
COc1ccccc1N1CCN(c2nc(-c3ccccc3)cc(C(F)(F)F)n2)CC1	none
CCOc1c(Cl)cc(C(=O)Nc2ccccc2C(=O)O)cc1Cl	TMEM16A inh 100 | TMEM16A reconf 50% | TMEM16A Ca cntr inactive | Parental YFP cnt inactive | ClC-1 rat inh inactive
Cc1ccc(N(CC(=O)NC2CCCCC2)C(=O)CNC(=O)c2ccco2)c(C)c1	none
O=C(COC(=O)CCNS(=O)(=O)c1cccc(C(F)(F)F)c1)NC(=O)NC1CCCCC1	TMEM16A inh 25 | TMEM16A reconf 24.0% | TMEM16A Ca cntr inactive | Parental YFP cnt inactive | ClC-1 rat inh inactive
O=C(CNC(=O)c1ccc(Br)cc1)NC1=NCCS1	TMEM16A inh 25 | TMEM16A reconf inactive | TMEM16A Ca cntr inactive | Parental YFP cnt inactive | ClC-1 rat inh inactive
Cc1ccc(CN2C(=O)CSC2c2ccccc2F)cc1 (configuration not stated)	none
COc1ccccc1CNc1ncnc2sccc12	TMEM16A inh 25 | TMEM16A reconf inactive | TMEM16A Ca cntr inactive | Parental YFP cnt inactive | ClC-1 rat inh inactive
Cc1nn(-c2ccccc2)c(Cl)c1C(=O)Nc1nnc(C2CCCCC2)s1	none
CC1(C(=O)OCC(=O)Nc2ccc(C(N)=O)cc2)CC1(Cl)Cl (configuration not stated)	none
Cc1ccc(-c2nc3cccnc3o2)cc1NC(=O)COc1ccc(C(C)(C)C)cc1	TMEM16A inh 25 | TMEM16A reconf inactive | TMEM16A Ca cntr 21.0% | Parental YFP cnt inactive | ClC-1 rat inh inactive
Cc1cc(C)c(C)c(S(=O)(=O)NCc2ccncc2)c1C	TMEM16A inh 25 | TMEM16A reconf 26% | TMEM16A Ca cntr inactive | Parental YFP cnt inactive | ClC-1 rat inh inactive
CCCOc1ccc(-c2nnn(CC(=O)c3ccc4c(c3)OCCO4)n2)cc1	TMEM16A inh 100 | TMEM16A reconf 17% | TMEM16A Ca cntr inactive | Parental YFP cnt inactive | ClC-1 rat inh inactive
